24 compounds from PMC4336329 (PLoS ONE, 2015) can be followed below.

Out of some 310,000 compounds screened, about 14,000 (4.5%) showed an effect of 50% or more. Effects have a minus sign here. Only a selection was taken, and strong results are over-represented in it overall.
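Also: peak tail current of the secondary pulse compared with the same well before compound.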

The target of this assay is human ether-à-go-go-related gene (hERG) potassium channel (human, UniProt Q12809). Nature of the assay: primary screen, population patch clamp on CHO cells stably expressing hERG; higher = less effect of the substance.
Chain of human ether-à-go-go-related gene (hERG) potassium channel (Q12809 whole entry, looked up): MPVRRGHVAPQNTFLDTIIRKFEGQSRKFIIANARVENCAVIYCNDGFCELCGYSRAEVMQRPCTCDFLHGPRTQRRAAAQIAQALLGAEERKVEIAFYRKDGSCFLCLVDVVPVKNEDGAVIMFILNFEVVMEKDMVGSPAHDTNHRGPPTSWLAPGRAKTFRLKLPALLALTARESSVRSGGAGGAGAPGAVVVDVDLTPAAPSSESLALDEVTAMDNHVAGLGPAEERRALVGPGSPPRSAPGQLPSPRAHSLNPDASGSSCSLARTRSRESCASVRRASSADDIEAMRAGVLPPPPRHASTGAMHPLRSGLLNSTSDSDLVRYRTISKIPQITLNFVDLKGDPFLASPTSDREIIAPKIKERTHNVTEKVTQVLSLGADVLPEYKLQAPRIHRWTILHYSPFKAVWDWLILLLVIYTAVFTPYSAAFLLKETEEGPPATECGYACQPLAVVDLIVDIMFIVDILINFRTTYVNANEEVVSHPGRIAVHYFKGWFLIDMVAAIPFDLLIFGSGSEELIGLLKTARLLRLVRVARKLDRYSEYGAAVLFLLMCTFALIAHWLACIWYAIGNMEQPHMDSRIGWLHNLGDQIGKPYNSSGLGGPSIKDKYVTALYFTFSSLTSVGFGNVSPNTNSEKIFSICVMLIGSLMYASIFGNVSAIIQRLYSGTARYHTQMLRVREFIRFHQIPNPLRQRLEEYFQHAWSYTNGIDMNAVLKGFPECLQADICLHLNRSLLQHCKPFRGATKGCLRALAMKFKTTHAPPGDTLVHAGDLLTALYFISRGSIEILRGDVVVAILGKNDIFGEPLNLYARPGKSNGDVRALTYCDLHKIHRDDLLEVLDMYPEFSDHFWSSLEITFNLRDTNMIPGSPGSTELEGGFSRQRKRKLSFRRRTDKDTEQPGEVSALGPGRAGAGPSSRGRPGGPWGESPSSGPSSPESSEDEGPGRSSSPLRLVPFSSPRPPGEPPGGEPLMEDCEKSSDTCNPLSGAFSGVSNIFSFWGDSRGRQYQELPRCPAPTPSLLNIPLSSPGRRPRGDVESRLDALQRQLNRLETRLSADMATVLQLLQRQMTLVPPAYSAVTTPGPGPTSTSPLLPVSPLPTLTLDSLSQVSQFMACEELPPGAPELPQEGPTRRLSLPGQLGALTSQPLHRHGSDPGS
On to `COc1cccc(CNC(=O)CSC(=S)N2CCCC2)c1`, for which the “hERG current change (%, negative = inhibition) at 10uM” value is recorded as 2.79%.

In the case of `O=C(CN1CCCCCC1)Nc1ccccc1F.O=C(O)C(=O)O`, the “hERG current change (%, negative = inhibition) at 10uM” value is reported as 9.38%.

Regarding `CC(C)C(NS(=O)(=O)c1ccc2c(c1)oc(=O)n2C)C(=O)N1CCN(C2CCCCC2)CC1` (stereo not drawn), the “hERG current change (%, negative = inhibition) at 10uM” value was 2.88%.

Consider `COc1ccc([N+](=O)[O-])cc1NC(=O)C(C)Sc1nc(C)c(C)c(C)n1` (stereo not drawn), for which the “hERG current change (%, negative = inhibition) at 10uM” value was found to be -44.4%.

`COc1ccc(/C=N/NC(=O)c2ccc(OC)c(OC)c2)cc1COc1c(F)c(F)c(F)c(F)c1F`: the “hERG current change (%, negative = inhibition) at 10uM” value was 5.91%.

Turning to `O=C(O)CNC(=O)/C(=C\c1ccc2c(c1)OCO2)NC(=O)c1ccc(Br)cc1`, the “hERG current change (%, negative = inhibition) at 10uM” value was 8.77%.

As to `CCc1nnc(NC(=O)CSc2ccc(-c3nc4ccc(C)cc4[nH]3)cn2)s1`, the “hERG current change (%, negative = inhibition) at 10uM” value is 6.54%.

Regarding `COc1ccc(CN2CCCC(N3CCN(c4cccc(Cl)c4)CC3)C2)cc1OC` (stereo not drawn), the “hERG current change (%, negative = inhibition) at 10uM” value is -54.1%.

For the compound `CCCn1c2ccccc2c2cn[nH]c(=O)c21`, the “hERG current change (%, negative = inhibition) at 10uM” value is on record as 12%.

`COc1ccc(CCNC(=O)C2CCN(S(=O)(=O)c3cccc4cccnc34)CC2)cc1OC`: the “hERG current change (%, negative = inhibition) at 10uM” value turned out to be 12.1%.

As for `CCC(CC)C(=O)NCCc1ccc(F)cc1`, the “hERG current change (%, negative = inhibition) at 10uM” value is 12.1%.

In the case of `O=C(NCCCn1ccnc1)c1ccc(N2CCCCC2)c([N+](=O)[O-])c1`, the “hERG current change (%, negative = inhibition) at 10uM” value was -71.7%.

With `CC1=C(C(N)=O)C(c2cccs2)n2nc(-c3cccc(Cl)c3)nc2N1` (stereo not drawn), the “hERG current change (%, negative = inhibition) at 10uM” value is reported as -24.9%.

On to `COc1ccc(C(=O)c2c3ccc(C(F)(F)F)cc3[n+]([O-])n2CCCC(N)=O)cc1`, for which the “hERG current change (%, negative = inhibition) at 10uM” value is recorded as -51.6%.

As to `CC(C)(C)c1ccc(OCC(=O)NCCN2CCCC2)cc1.Cl`, the “hERG current change (%, negative = inhibition) at 10uM” value was -33.7%.

Consider `CCOc1ccc(OCc2cccc(C(=O)N3CCCCCC3)c2)cc1`, for which the “hERG current change (%, negative = inhibition) at 10uM” value is recorded as -69.3%.

With `COc1cc(CNCCc2c[nH]c3ccccc23)ccc1OCc1ccc(F)cc1.Cl`, the “hERG current change (%, negative = inhibition) at 10uM” value is -48.4%.

For the compound `CCCC(=O)N/C(N)=N/c1nc(C)c2cc(C)ccc2n1`, the “hERG current change (%, negative = inhibition) at 10uM” value is on record as -23.8%.

Consider `O=C(CSc1n[nH]c(-c2ccccn2)n1)Nc1ccccc1F`, for which the “hERG current change (%, negative = inhibition) at 10uM” value is -1.74%.

On to `N#Cc1ccc(OCc2cccc(S(=O)(=O)N3CCOCC3)c2)cc1`, for which the “hERG current change (%, negative = inhibition) at 10uM” value is on record as -82.1%.

For the compound `CCOC(=O)c1c(NC(=O)C2C3C=CC(C3)C2C(=O)O)sc2c1CC(C)CC2` (stereo not drawn), the “hERG current change (%, negative = inhibition) at 10uM” value came to 19.6%.

Consider `C=C1C(=O)[C@@]23[C@H](O)C[C@@H]4C(C)(C)CC[C@H](O)[C@@]4(C)[C@@H]2CC[C@@H]1[C@H]3O`, for which the “hERG current change (%, negative = inhibition) at 10uM” value is on record as -9.9%.

For the compound `COC(=O)[C@@H]1C[C@@]2(O)[C@H](O)[C@H](O)[C@H](O)C[C@H]2N1CC1CC1`, the “hERG current change (%, negative = inhibition) at 10uM” value is 6.98%.

Take `Cc1cc(C(=O)N2CCCC(N3CCN(c4ccccc4C)CC3)C2)n(C)n1` (stereo not drawn): the “hERG current change (%, negative = inhibition) at 10uM” value is recorded as -88.8%.
